The whole screen tested about 69,000 compounds, of which about 8,600 (12%) showed an effect of 50% or more. This excerpt belongs to a sample that is enriched for strong results.
system: Plasmodium berghei; experiment: Screen against P. berghei liver stage (PbLuc), transformed with Luciferase, at 10uM; type: functional, HepG2; conditions: tested at 10 uM

First: Cc1cnn(CC2CN(Cc3nnc(C(C)C)o3)CCO2)c1 (stereo unspecified)
Second: CC(C)c1nnc(CN2CCCC(Cn3cncn3)C2)o1 (stereo unspecified)
The INHIBITION of the first is higher: 30.6% for the first, 22.03% for the second.

Compared with `COCCN1CC(C(=O)N(C)Cc2csc(C)n2)CC1=O` (stereo unspecified), `Cc1nc(CN(C)C(=O)C2CCC(=O)N(CCN(C)C)C2)cs1` (stereo unspecified) is lower in INHIBITION: 57.8% for the first, 20.8% for the second.

Going from `Cc1nc(CN(C)C(=O)C2CC(=O)N(c3cccc(O)c3)C2)cs1` (stereo unspecified) to `C[C@H](NC(=O)Cc1csc(-c2cccc(Cl)c2)n1)C(=O)O`, the INHIBITION rises from 7.6% to 35%.

First: Cn1cc(CCNC(=O)NCc2ccc3c(c2)OCCO3)cn1
Second: CCC(Nc1cccc(OC)c1)C(=O)NCc1ccc2c(c1)OCO2 (stereo unspecified)
The INHIBITION of the first is lower: 24.5% for the first, 36.4% for the second.

Going from `COCCN1CCC2(CC1)COc1ccccc1S(=O)(=O)N(C)C2` to `COCC(=O)N1CCC2(CC1)COc1ccccc1S(=O)(=O)N(C)C2`, the INHIBITION rises from -4.32% to 66.8%.

First: CN(C)CC(=O)N1CCC2(CC1)COc1ccccc1S(=O)(=O)N(C)C2
Second: CCC(=O)N1CCC2(CC1)COc1ccccc1S(=O)(=O)N(C)C2
The INHIBITION of the first is higher: 50% for the first, -0.182% for the second.

Going from `CN(C)C(=O)CN1CCC2(CC1)COc1ccccc1S(=O)(=O)N(C)C2` to `CN1CC2(CCN(C(=O)C3CCC3)CC2)COc2ccccc2S1(=O)=O`, the INHIBITION rises from 17.4% to 20.4%.

Compared with `N#Cc1csc(CNCCOc2ccc(Cl)cn2)c1`, `N#Cc1cccc(CN2C(=O)C3(CCNCC3)Nc3ccccc32)c1` is higher in INHIBITION: 4.35% for the first, 25.5% for the second.

Compared with `Cc1cnn(CC2CCCN2C(=O)CCCc2nc(C)no2)c1` (stereo unspecified), `COCC(=O)N1CCCCC1c1nc(C)c2c(n1)N(CC1CC1)C(=O)C2` (stereo unspecified) is higher in INHIBITION: -45.8% for the first, 23% for the second.

Going from `Fc1cc(CCNc2ccc3nccn3n2)c2c(c1)COCO2` to `CCCN1CCC(NC(=O)c2ccc(F)cc2I)CC1`, the INHIBITION falls from 48.2% to 46.8%.

First: CC(C)(C)c1cc(NC(=O)CN2CCC(N3CCNC3=O)CC2)on1
Second: CCCN1CCC(NC(=O)c2csc(C)c2C)CC1
The INHIBITION of the first is lower: 3.73% for the first, 64.4% for the second.

Going from `CC(=O)N1CCC(c2ncc3c(n2)CCN(C(=O)c2ccccc2)C3)C1` (stereo unspecified) to `Cc1ncsc1C(=O)NC1CCN(CCC(=O)Nc2ccccc2)CC1`, the INHIBITION falls from 1.5% to -5.07%.

Compared with `CCOCCN1CCC=C(C2c3nc[nH]c3CCN2C(C)=O)C1` (stereo unspecified), `CCn1nc(C)c(CN2CCCC(c3ccc(C(=O)O)cc3)C2)c1C` (stereo unspecified) is higher in INHIBITION: 36.6% for the first, 62.4% for the second.

Compared with `CCn1nc(C)c(CN2CCC(c3ccc(C(=O)O)cc3)C2)c1C` (stereo unspecified), `Cc1nn(C)c(C)c1CN1CCCC(c2ccc(C(=O)O)cc2)C1` (stereo unspecified) is lower in INHIBITION: 27.9% for the first, 6.88% for the second.

First: Cc1nn(C)c2c(N3CCN(C(=O)C(C)C)CC3)ncnc12
Second: CCC(=O)N1CCN(c2ncnc3c(C)nn(C)c23)CC1
The INHIBITION of the first is lower: 10.1% for the first, 50.7% for the second.

First: Cc1nn(C)c2c(N3CCN(C(=O)C4CC4)CC3)ncnc12
Second: CCc1nc(N2CCCN(c3ncccn3)CC2)c2cnn(C)c2n1
The INHIBITION of the first is higher: 44.1% for the first, 33.3% for the second.

Compared with `CCc1nc(N2CCN(c3ncccn3)CC2)c2cnn(C)c2n1`, `CCc1nc(N2CCN(c3ncccc3C#N)CC2)c2cnn(C)c2n1` is higher in INHIBITION: -3.55% for the first, 53.7% for the second.

Going from `O=C(c1ccc(F)cc1)N1CCC2(CCCN2CC2CC2)CC1` to `NC(=O)c1ccc(CN2CCCC(N3CCCCCC3)C2)cc1` (stereo unspecified), the INHIBITION falls from 26.6% to 22%.

First: COc1ccccc1N1CCN(Cc2cnc3c(c2)c(C)nn3C)CC1
Second: O=c1cc2c(nn1CN1CCN(c3ccc(F)cc3)CC1)CCC2
The INHIBITION of the first is higher: 32.3% for the first, -6.53% for the second.

Compared with `CN1CCC(NC(=O)NCc2csc(Br)c2)CC1`, `Cc1ccc(-c2c(C(=O)NC3CCN(C)CC3)csc2C)cc1` is higher in INHIBITION: 45.9% for the first, 68.4% for the second.

Going from `CCCN1CCC(NC(=O)NCCc2nc(CC)c(C)s2)CC1` to `CCCN1CCC(NC(=O)c2csc(C)c2-c2ccc(C)cc2)CC1`, the INHIBITION falls from 26.8% to 1.56%.

Compared with `Cc1ccc(-c2ccsc2C(=O)NC2CCS(=O)(=O)C2)cc1` (stereo unspecified), `Cc1ccc(NC(=O)c2ccc(=O)n(CC(=O)Nc3nccs3)n2)cc1` is higher in INHIBITION: -63.5% for the first, 42.7% for the second.

Going from `CCCN1CCC(NC(=O)c2csc(C)c2-c2ccccc2)CC1` to `CCn1c(CC2CCN(S(=O)(=O)Cc3ccccc3)CC2)nn(C)c1=O`, the INHIBITION falls from 81.5% to -28.1%.

First: O=c1ccc(-c2ccccc2F)nn1CN1CCCCCC1
Second: C=Cc1ccc(CN2CCCC3(CNC(=O)c4ccccc4O3)C2)cc1 (stereo unspecified)
The INHIBITION of the first is lower: -22.9% for the first, 29.2% for the second.

Going from `CN1CCCC(c2ccc(N3CCOCC3)cn2)C1` (stereo unspecified) to `Cn1nnc2c1C(COCC1CC1)CN(Cc1ccoc1)C2` (stereo unspecified), the INHIBITION rises from -2.48% to 42.3%.

Going from `CCOC[C@H]1CC[C@H]2[C@H](CCN2S(=O)(=O)Cc2ccccc2)O1` to `CCOC[C@@H]1CC[C@H]2[C@H](CCN2S(=O)(=O)Cc2ccccc2)O1`, the INHIBITION rises from 12.1% to 57.1%.

First: COC[C@H]1CC[C@H]2[C@H](CCN2S(=O)(=O)Cc2ccccc2)O1
Second: CN1C(=O)CC[C@@H]2[C@H]1CCN2S(=O)(=O)Cc1ccccc1
The INHIBITION of the first is lower: -34.6% for the first, 61.5% for the second.

First: CN1C(=O)C[C@@H]2[C@@H]1CCN2S(=O)(=O)Cc1ccccc1
Second: Cc1ccc(CS(=O)(=O)N2CC[C@H]3[C@H]2CC(=O)N3C)cc1
The INHIBITION of the first is higher: 26.8% for the first, 15.4% for the second.

Compared with `Cc1ccc2cnn(CCC(=O)Nc3nc(C)c(C)s3)c2c1`, `Cc1nn(C)c(N(C)C)c1CNC(C)c1cccc(OC(C)C)c1` (stereo unspecified) is lower in INHIBITION: 30.8% for the first, 27.4% for the second.

Compared with `O=C1CC2(CCCNC2)C(=O)N1Cc1ccc(F)cc1` (stereo unspecified), `O=C1CC2(CCNCC2)C(=O)N1Cc1ccc(F)cc1` is higher in INHIBITION: 4.06% for the first, 16.1% for the second.

Compared with `NC(=O)c1ccc(CN2C(=O)C3(CCNCC3)Nc3ccccc32)cc1`, `C=Cc1ccc(CN2C(=O)C3(CCNCC3)Nc3ccccc32)cc1` is higher in INHIBITION: 67% for the first, 87.8% for the second.

Compared with `CC(C)c1ccc(CN2C(=O)C3(CCNCC3)Nc3ccccc32)cc1`, `O=C1CC2(CCCNC2)C(=O)N1Cc1ccccc1` (stereo unspecified) is lower in INHIBITION: 80.9% for the first, 27.4% for the second.

First: CN(Cc1nnc(C2CC2)n1C)C1CCN(CCc2cnn(C)c2)C1 (stereo unspecified)
Second: CO[C@H]1CCN(S(=O)(=O)c2cn(C)cn2)[C@H]1Cc1ccccc1
The INHIBITION of the first is higher: 7.08% for the first, -8.85% for the second.

— ChEMBL document CHEMBL4513216, “Probing the Open Global Health Chemical Diversity Library for Multistage-Active Starting Points for Next-Generation Antimalarials” (ACS Infect Dis, 2020)
